Shown are actives, neighbours in structure and some others; about 8.1% of the full set was active somewhere.
VP16 counter: Gal4-VP16 reporter inhibition counter-screen; AID 2546; Potency, µM (top dose mostly 53.6 µM), inactives show top-dose activity, negative = inhibition, most hits filed as inhibitors; 310,000 tested, 3.5% active; Drosophila S2 Gal4-VP16 UAS-luciferase, luminescence, 20 h;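 further: Gal4-VP16 expression switched on by copper sulfate through the metallothionein promoter; on the % scale 0 is the no-effect control and ±100 the full control effect; nearly all actives have a fitted effect of over 50% in size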
Epigenetic derep: regulators of epigenetic silencing causing reporter derepression in mouse cells; murine LDR cells, GFP reporter derepression, 30 h; Potency, µM (series often up to 53.9 µM), inactives show at the highest dose GFP activation, usual class: activators; 280,000 tested, 0.2% active; AID 1865; further: % of control where 0% means no effect; nearly all actives have a fitted effect of over 60% in size
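In this reporter-derepression format, murine cells bearing a silenced integrated CMV-GFP locus incubate with test compound (30 h, 37 C), then are washed and imaged; fluorescent objects of 20–120 um count as induced cells.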
PINK1 modulator: modulators of PINK1 expression; PINK1 immunofluorescence, high-content cytometry, 24 h; Potency, µM (highest dose often 76.6 µM), without a hit: top-dose activation (PINK1 increase), most hits filed as activators; 410,000 tested, 0.2% active; AID 624263; active means well fitted activation curve with a large enough effect; inconclusive means small, poorly fitted or top-dose-only effect; cell line not stated here; further: % of control where 0% means no effect; nearly all actives have a fitted effect of over 65% in size
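Measures PINK1 amount and localization on or inside mitochondria by immunofluorescence. Stable cells get compounds at 5 concentrations for 24 hours before fixation and staining; CCCP controls included.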
RORgamma inh: ROR gamma (mouse) transcription inhibition; P51450; Drosophila S2 Gal4-RORgamma UAS-luciferase reporter, 20 h; Potency, µM (titrated, usually from 53.6 µM), for inactives: at the top dose activity change, negative = inhibition, most hits filed as inhibitors; 310,000 tested, 5.4% active; AID 2551; further: on the % scale 0 is the no-effect control and ±100 the full control effect; nearly all actives have a fitted effect of over 60% in size
Target sequence (P51450 whole entry, looked up, the tested form may be a part): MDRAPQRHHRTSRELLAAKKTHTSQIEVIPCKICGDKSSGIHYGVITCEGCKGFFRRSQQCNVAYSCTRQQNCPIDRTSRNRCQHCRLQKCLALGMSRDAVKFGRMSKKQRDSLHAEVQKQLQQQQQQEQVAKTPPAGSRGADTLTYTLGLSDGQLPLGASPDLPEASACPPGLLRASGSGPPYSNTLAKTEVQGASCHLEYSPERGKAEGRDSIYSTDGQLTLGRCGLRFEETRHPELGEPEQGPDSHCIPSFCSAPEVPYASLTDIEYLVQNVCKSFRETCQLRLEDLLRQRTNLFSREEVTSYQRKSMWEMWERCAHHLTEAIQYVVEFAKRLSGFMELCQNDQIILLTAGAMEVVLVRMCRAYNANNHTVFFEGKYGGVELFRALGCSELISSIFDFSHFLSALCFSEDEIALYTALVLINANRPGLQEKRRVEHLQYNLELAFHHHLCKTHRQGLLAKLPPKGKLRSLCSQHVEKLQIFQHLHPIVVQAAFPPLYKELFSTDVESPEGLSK
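Stable Schneider cell line, Gal4 DNA-binding domain fused to ROR gamma, UAS-luciferase. Cmpd 1 hr RT → CuSO4 700 uM final → 20 hr RT → luciferase reagent 10 min → luminescence.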
Sfp inh: inhibitors of Bacillus subtilis Sfp phosphopantetheinyl transferase; Biochemical Sfp PPTase activity, qHTS; 310,000 tested, 3.5% active; Q9F4F7; AID 1490; Potency, µM, for inactives: largest response in the series, negative = inhibition, actives largely listed as inhibitors;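 further: the enzyme is Sfp with the accession as filed and its product quenches rhodamine fluorescence; 0% = enzyme reaction without inhibitor and -100% = no enzyme wells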
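Step 1, compound plus 15 nM Sfp-PPTase, 15 min, room temperature. Step 2, add rhodamine-CoA (5 uM) and BHQ-2-YbbR (12.5 uM). Step 3, read 525/598 nm fluorescence at 0 and 30 min.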
ClpP mod: qHTS Assay for Activators of ClpP | ATP-dependent Clp protease proteolytic subunit (Bacillus subtilis (strain 168)), P80244 | purified B. subtilis ClpP, FRET peptide cleavage, 20 min | Potency, µM (titrated, usually from 57.5 µM), inactives show at the top dose activity change, negative = active | 340,000 tested, 1.9% active | AID 651965, 2013; active means well fitted falling curve with a large enough effect; inconclusive means small, poorly fitted or top-dose-only effect; inactive means no such curve, though single readings can be large or run the other way; further: the source files actives as falling curves though it sought activators and does not explain the sign; nearly all actives have a fitted effect of over 65% in size
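FRET quenching reversal measured ClpP activation: 10 microg/mL B. subtilis ClpP at pH 8 with the FRET-FV decapeptide, read at 430 nm after 320 nm excitation. The 20-min minus 0-min signal was scaled between DMSO/no-enzyme wells and ADEP (5.8 microM final).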
An asterisk follows results filed as active; ! = a repeat was not active; [ ] = dose if it differs, or a comment. Unless noted, the call rests on the fitted dose curve; in most records, active means well fitted curve in the direction sought with a large enough effect; inconclusive means small, poorly fitted or top-dose-only effect, or another doubt; inactive means no such curve, though single readings can be large; an effect the other way counts as inactive or inconclusive. Potency means the concentration at half of the fitted maximal effect.

`N#Cc1ccc(NC(=O)Nc2cccc(C#N)c2)cc1` gave VP16 counter -6%, Epigenetic derep 1%, PINK1 modulator 32µM*, RORgamma inh 26%, Sfp inh 10% and ClpP mod -2%.
Screening CCOc1cc(/C=C2\C(=O)ON=C2c2ccccc2)ccc1OC returned VP16 counter -20%, PINK1 modulator -1%, RORgamma inh 10%, Sfp inh 28µM* and ClpP mod 1%.
`C(=N\Nc1nc2ccccc2s1)/c1ccco1` gave VP16 counter inconclusive, Epigenetic derep 0%, RORgamma inh 11µM*, Sfp inh 3% and ClpP mod 3%.
Cc1nn2c(C)c(C(=O)NC(C)c3ccccc3)cnc2c1-c1ccc(F)cc1 (stereo not drawn) was read as Epigenetic derep 1%, PINK1 modulator 0% and ClpP mod -2%.
`COc1ccc2nc(Nc3ccccc3OC)sc2c1` gave VP16 counter inconclusive, Epigenetic derep -4%, PINK1 modulator 1%, RORgamma inh inconclusive and Sfp inh -4%.
COc1ccc2nc3oc(C(=O)N4CCCCC4)cc3cc2c1 was read as VP16 counter -11%, Epigenetic derep -1%, PINK1 modulator 1%, RORgamma inh 22%, Sfp inh 19% and ClpP mod 28µM*.
For O=C(c1cc(-c2ccc(Cl)cc2)n(-c2cc(Cl)ccc2Cl)n1)N1CCOCC1 the results were VP16 counter inconclusive, Epigenetic derep -1%, PINK1 modulator 0%, RORgamma inh inconclusive, Sfp inh -26% and ClpP mod -2%.
For Cc1ccccc1C(=O)N1CCN(c2ccc(NC(=O)c3ccco3)cc2Cl)CC1 the results were VP16 counter 6.3µM*, Epigenetic derep 0%, PINK1 modulator -2%, RORgamma inh inconclusive, Sfp inh -23% and ClpP mod 0%.
C#CCSc1nnc(-c2cccc3ccccc23)o1 was read as PINK1 modulator -2%[38.3 µM] and ClpP mod 32µM*.
For CCn1c(=N)c(C(=O)NCC2CCCO2)cc2c(=O)n3cc(C)ccc3nc21 (stereo not drawn) the results were Epigenetic derep 0%, PINK1 modulator 1% and ClpP mod 4%.
CC1CCCCN1CC(=O)NC(c1ccccc1)c1ccccc1 (stereo not drawn) was read as VP16 counter -19%, Epigenetic derep 3%, PINK1 modulator 0%, RORgamma inh 13%, Sfp inh 79µM* and ClpP mod -1%.
Screening CCOc1ccc2nc(N(CCCN(C)C)C(=O)c3ccc(S(=O)(=O)N4CCc5ccccc5C4)cc3)sc2c1 returned VP16 counter inconclusive, PINK1 modulator 3%, RORgamma inh 10µM*, Sfp inh -4% and ClpP mod 4%.
Screening COc1ccc2c(c1)sc1nc(-c3ccccc3)cn12 returned VP16 counter 2µM*, Epigenetic derep 0%, PINK1 modulator 21%, RORgamma inh 1.6µM*, Sfp inh 50µM* and ClpP mod 0%.
`O=C(O)CCC(=O)Nc1sc2c(c1C(=O)Nc1cccc3ccccc13)CCCCC2` gave VP16 counter -5%, Epigenetic derep -4%, PINK1 modulator 2%, RORgamma inh -18%, Sfp inh 50µM* and ClpP mod -2%.
Screening CCc1n[nH]c(=S)n1/N=C/c1cc(OC)cc([N+](=O)[O-])c1O returned VP16 counter -19%, Epigenetic derep -1%, PINK1 modulator 0%, RORgamma inh inconclusive and Sfp inh 22µM*.
Screening CCOc1ccc(NC(=S)NC(C)CCc2ccccc2)cc1 (stereo not drawn) returned VP16 counter 7.1µM*, Epigenetic derep 1%, PINK1 modulator -1%, RORgamma inh 2.5µM* and Sfp inh 11%.
For CCn1c2c(c(=O)n3ncc(C(=O)Nc4ccc(OC(F)(F)F)cc4)c13)CN(Cc1ccc(OC)cc1)CC2 the results were Epigenetic derep 3%, PINK1 modulator 1% and ClpP mod inconclusive.
`CC(C)COc1ccc(-c2nnc(-c3ccncc3)o2)cc1` gave VP16 counter 8%, Epigenetic derep -1%, PINK1 modulator 17%, RORgamma inh 17%, Sfp inh -2% and ClpP mod 32µM*.
Screening Cc1ccc2nc(CN3CCN(C(=O)Nc4ccc(C)c(F)c4)CC3)oc2c1 returned Epigenetic derep -4%, PINK1 modulator 2% and ClpP mod 0%.
Screening NC(=O)c1ccsc1NC(=O)COC(=O)Cc1cccc2ccccc12 returned VP16 counter 4.5µM*, Epigenetic derep -1%, PINK1 modulator 3%, RORgamma inh -28%, Sfp inh -3% and ClpP mod -2%.
For CC(CN1CCOCC1)OC(=O)c1ccc(Br)cc1 (stereo not drawn) the results were VP16 counter inconclusive, Epigenetic derep inconclusive, PINK1 modulator 0%, RORgamma inh 2µM*, Sfp inh 11% and ClpP mod -2%.
Screening Fc1ccccc1-c1ccc(/C=N/Nc2nc3ccccc3[nH]2)o1 returned VP16 counter 3.5µM*, Epigenetic derep inconclusive, PINK1 modulator 22%, RORgamma inh 3.2µM*, Sfp inh -28% and ClpP mod -29%.
`C=CCn1c(SCC(=O)Nc2ccc(OC)cc2)nc2c([nH]c3ccccc32)c1=O` gave VP16 counter 1%, PINK1 modulator 1%, RORgamma inh 4%, Sfp inh -4% and ClpP mod -11%.
COCC(=O)Nc1cc(C(=O)N2CCCC2c2nccs2)c2c(c1)nc(-c1ccncc1)n2C (stereo not drawn) was read as PINK1 modulator 1%.
Screening COc1ccc(-c2c(O)c3cc(O)cc(O)c3oc2=O)cc1 returned VP16 counter inconclusive, RORgamma inh 5% and Sfp inh 13%.
For CCCCn1nc2cc(C(=O)NCC34CC5CC(CC(C5)C3)C4)ccc2c1OC the results were VP16 counter -12%, Epigenetic derep -1%, PINK1 modulator 5%, RORgamma inh 0%, Sfp inh 7% and ClpP mod 4%.
`CN(C)/C=C/C(=O)c1ccccc1` gave VP16 counter -9%, Epigenetic derep 3%, PINK1 modulator 0%, RORgamma inh 13%, Sfp inh inconclusive and ClpP mod 0%.
